Test results reported in PubChem BioAssay AID651710 (Broad Institute, 2012).
“And” between values parts separate entries of the source, which are not always exact repeats. Equal values may be shown once. About 1,600 (0.44%) of roughly 360,000 compounds were called active.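 Rule for the calls: active = every replicate showing at least 50% inhibition; inconclusive = mean inhibition at least 50% but not in every replicate; inactive = the rest.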 The list comes from a sample in which actives are over-represented; it also holds similar structures and randomly drawn compounds. Some compounds were tested as several samples or in several runs, with calls that do not always agree.

The molecules below were run against DNA repair protein RAD52 homolog (Homo sapiens) (UniProt P43351) (assay: RAD52 DNA annealing inhibitors, primary screen, biochemical, FRET, single point, set 2 (AID 651710)). Conditions: recombinant RAD52 DNA annealing, FRET fluorescence; at 18.7 µM; stronger effect = higher value.
DNA repair protein RAD52 homolog (Homo sapiens), sequence (P43351 whole entry, looked up): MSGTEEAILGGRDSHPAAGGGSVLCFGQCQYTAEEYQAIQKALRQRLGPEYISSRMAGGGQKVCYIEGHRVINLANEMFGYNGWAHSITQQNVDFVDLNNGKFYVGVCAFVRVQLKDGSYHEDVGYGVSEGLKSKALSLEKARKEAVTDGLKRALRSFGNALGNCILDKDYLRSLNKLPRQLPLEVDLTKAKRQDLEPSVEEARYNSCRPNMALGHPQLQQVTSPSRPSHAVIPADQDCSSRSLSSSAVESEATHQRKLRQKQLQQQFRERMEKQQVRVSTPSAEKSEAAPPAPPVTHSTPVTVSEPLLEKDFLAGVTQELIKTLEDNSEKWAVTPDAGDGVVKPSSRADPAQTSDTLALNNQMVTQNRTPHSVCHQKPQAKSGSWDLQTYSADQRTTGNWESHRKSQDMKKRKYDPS
In the case of CC(C)NC(=O)N(C)C[C@H]1OCCCC[C@@H](C)Oc2ccc(NC(=O)C3CCCCC3)cc2C(=O)N([C@H](C)CO)C[C@H]1C, the inhibition was -14% (inactive).
With CCCC#Cc1ccc([C@@H]2[C@@H](CO)N3C(=O)CN(C(=O)Nc4ccc(F)cc4)C[C@@H]23)cc1 the inhibition was 6.28% (inactive).
CCN(CC)CCN(C(=O)c1ccc(N2C(=O)CCC2=O)cc1)c1nc2cc3c(cc2s1)OCO3 was tested, and the inhibition was 40.8% (inactive).
For C/C=C/c1ccc(C2[C@H]3CNC[C@@H]2N3Cc2cccc(OC)c2)cc1 (some centres undefined), the inhibition was -8.08% (inactive).
COc1ccccc1C#Cc1cnc2c(c1)C(=O)N([C@@H](C)CO)C[C@@H](C)[C@@H](CN(C)C(=O)CN(C)C)O2 was tested, and the inhibition was 51.1% (active).
With COc1cccc(CNc2nc(NCc3cccs3)nc3ccsc23)c1 the inhibition was 63.7% (active).
In the case of O=C(c1cnccn1)N1CC(=O)N2[C@H](C1)[C@@H](c1ccc(C#CC3CCCCC3)cc1)[C@@H]2CO, the inhibition was 13.7% (inactive).
For O=C(C1CCCCC1)N1C[C@@H]2N[C@H](C1)C2c1ccc(-c2cccc(F)c2)cc1 (some centres undefined), the inhibition was 61% (active) and 30.9% (inactive).
In the case of N#Cc1ccc(-c2ccc(C3[C@@H]4CN(S(=O)(=O)c5ccccc5F)C[C@H]3N4)cc2)cc1 (some centres undefined), the inhibition was -15.8% (inactive) and -46.3% (inactive).
COc1cccc(-c2cnc3c(c2)C(=O)N([C@@H](C)CO)C[C@@H](C)[C@H](CN(C)C(=O)CN(C)C)O3)c1 was tested, and the inhibition was 18.6% (inactive).
With COc1ccc(NC(=O)Nc2ccc3c(c2)OC[C@@H](C)NC[C@@H](C)[C@H](OC)CN(C)C3=O)cc1 the inhibition was -1.22% (inactive).
In the case of CC(=O)N(C)C[C@H]1[C@H](c2ccc(C3=CCCCC3)cc2)[C@H](CO)N1CC1CC1, the inhibition was 17.9% (inactive).
In the case of CCC(=O)Nc1ccc2c(c1)C(=O)N(C)[C@@H]1CC[C@@H](CC(=O)NCCc3ccccc3)O[C@H]1CO2, the inhibition was -0.75% (inactive).
CNC(=O)c1cccc2nc3ccccc3nc12 was tested, and the inhibition was 2.55% (inactive).
In the case of CC(C)CC#Cc1ccc2c(c1)O[C@H](CN(C)S(=O)(=O)c1cccc(F)c1)[C@@H](C)CN([C@@H](C)CO)S2(=O)=O, the inhibition was 10.9% (inactive).
COc1cccc(NC(=O)Nc2ccc3c(c2)C(=O)N(C)C[C@@H](OC)[C@H](C)CN(CC2CC2)[C@H](C)CO3)c1 was tested, and the inhibition was 58.2% (active).
C[C@H]1CN([C@@H](C)CO)C(=O)c2cccc(NS(=O)(=O)c3cn(C)cn3)c2O[C@H]1CN(C)C(=O)Nc1ccc2c(c1)OCO2 was tested, and the inhibition was -13.3% (inactive).
For O=C(Cc1ccccn1)N[C@@H]1CC[C@H](CCn2cc(-c3ccc(F)cc3)nn2)O[C@@H]1CO, the inhibition was -0.234% (inactive).
O=C(C1CCCC1)N1CCCCN2[C@@H](CO)[C@H](c3ccc(-c4cccc(F)c4)cc3)[C@@H]2C1 was tested, and the inhibition was 44.8% (inactive).
In the case of CCC1CCCCN1CCCNC(=O)c1cc2c(Cl)nc3ccccc3c2s1 (centres undefined), the inhibition was 64.2% (active).
C[C@@H]1CCCCO[C@H](CN(C)Cc2ccccc2)[C@H](C)CN([C@H](C)CO)C(=O)c2cc(NS(=O)(=O)c3ccc(Cl)cc3)ccc2O1 was tested, and the inhibition was 53.1% (active).
COCC(=O)Nc1ccc2c(c1)OC[C@H](C)NC[C@H](C)[C@H](OC)CN(C)C2=O was tested, and the inhibition was -2.26% (inactive).
For COc1ccc(N(Cc2ccc(N(C)C)cc2)C(=O)c2ccc(S(C)(=O)=O)cc2)cc1, the inhibition was 2.51% (inactive).
COc1ccccc1-c1ccc2c(c1)O[C@@H](CN(C)CC1CCOCC1)[C@H](C)CN([C@@H](C)CO)S2(=O)=O was tested, and the inhibition was 17% (inactive).
COc1ccc(NC(=O)N(C)C[C@H]2Oc3ccc(NS(=O)(=O)c4ccc(F)cc4)cc3C(=O)N([C@@H](C)CO)C[C@@H]2C)cc1 was tested, and the inhibition was 15.8% (inactive).
For O=C(C1CCCC1)N1[C@H](CO)[C@H]2c3ccccc3N(S(=O)(=O)c3ccccc3)C[C@H]21, the inhibition was -8.44% (inactive).
In the case of CCCN(C)C[C@@H]1Oc2ncc(-c3cccc(C(=O)N(C)C)c3)cc2C(=O)N([C@H](C)CO)C[C@@H]1C, the inhibition was -4.17% (inactive).
With Cc1cc(N2CCN(C)CC2)nc2ccc(NC(=S)N3CCOCC3)cc12 the inhibition was 46.4% (inactive).
In the case of CCN(CC)CCNC(=O)c1ccc(NC(=O)c2cc(-c3ccncc3)nc3ccccc23)cc1, the inhibition was 54.5% (active).
For CCc1ccc(S(=O)(=O)NCC(O)COc2ccc(OC)cc2)cc1 (centres undefined), the inhibition was -8.48% (inactive).
CN1CCC[C@@H]1CCO[C@](C)(c1ccccc1)c1ccc(Cl)cc1 was tested, and the inhibition was 27.4% (inactive).
O=C(Nc1ccccc1)N[C@H]1CC[C@H](CCNC(=O)c2ccccc2F)O[C@H]1CO was tested, and the inhibition was -10.3% (inactive).
C[C@H](CO)N1C[C@H](C)[C@H](CN(C)C)Oc2ccc(NC(=O)Nc3ccc(F)cc3)cc2CC1=O was tested, and the inhibition was -3.53% (inactive).
For COc1ccc(CN(C)C[C@H]2OCCCC[C@H](C)Oc3ccc(NC(=O)c4ccccc4)cc3C(=O)N([C@@H](C)CO)C[C@@H]2C)cc1, the inhibition was 28.1% (inactive).
For Cc1ccc(-c2ccc3c(c2)O[C@@H](CN(C)C(=O)CC2CC2)[C@@H](C)CN([C@@H](C)CO)S3(=O)=O)cc1, the inhibition was 18.4% (inactive).
For CC(C)NC(=O)Nc1ccc2c(c1)CC(=O)N([C@H](C)CO)C[C@H](C)[C@@H](CN(C)C(=O)Nc1ccc(F)cc1)O2, the inhibition was 16.5% (inactive).
For OC[C@H]1[C@@H](c2ccc(/C=C/c3ccccc3)cc2)[C@H]2CN(Cc3cccnc3)CCCCN21, the inhibition was 57.1% (active).
C[C@H]1CCCCO[C@H](CN(C)S(=O)(=O)c2ccc(F)cc2)[C@@H](C)CN([C@@H](C)CO)C(=O)c2cc(NS(=O)(=O)c3cn(C)cn3)ccc2O1 was tested, and the inhibition was -9.68% (inactive).
In the case of CO[C@H]1CN(C)C(=O)c2ccc(NC(=O)c3cccc(F)c3)cc2OC[C@@H](C)N(C(C)=O)C[C@@H]1C, the inhibition was 3.49% (inactive).
COc1ccc(NC(=O)Nc2ccc3c(c2)C(=O)N([C@@H](C)CO)C[C@@H](C)[C@H](CN(C)S(=O)(=O)c2cccs2)O3)cc1 was tested, and the inhibition was -4.93% (inactive).
CCCNC(=O)N(C)C[C@H]1Oc2cc(C#CC(C)(C)O)ccc2S(=O)(=O)N([C@H](C)CO)C[C@@H]1C was tested, and the inhibition was -3.15% (inactive).
With Fc1ccc(-c2ccc(NCCN3CCOCC3)nn2)cc1 the inhibition was -7.71% (inactive).
COc1cccc(NC(=O)N[C@H]2C=C[C@H](CC(=O)NCc3ccccn3)O[C@@H]2CO)c1 was tested, and the inhibition was -25.9% (inactive).
With NCCCNC(=S)NCCCN(Cc1ccc(Cl)cc1)c1ccc(Br)cn1 the inhibition was 95% (active).
CN1C(=O)c2cc(NC(=O)C3CCOCC3)ccc2OC[C@@H]2O[C@H](CC(=O)NCc3ccccc3F)CC[C@H]21 was tested, and the inhibition was -6.2% (inactive).
In the case of Cc1noc(C)c1S(=O)(=O)N(C)C[C@H]1Oc2ccc(NC(=O)CCN3CCOCC3)cc2CC(=O)N([C@H](C)CO)C[C@H]1C, the inhibition was -2.41% (inactive).
With CCCNC(=O)[C@@H]1[C@@H](CO)[C@@H]2Cn3c(cccc3=O)[C@H]1N2C(=O)C1CC1 the inhibition was -0.051% (inactive).
In the case of OC[C@@H]1[C@H](c2ccc(C#Cc3ccccc3)cc2)[C@@H]2CN(Cc3cncnc3)CCCCN12, the inhibition was -7.81% (inactive).
With COc1ccc(S(=O)(=O)N(C)CC(=O)N2CCCC2)cc1 the inhibition was -9.04% (inactive).
In the case of N#C[C@@H]1[C@@H](c2ccccc2C2=CCCC2)[C@H](CO)N1C(=O)NC1CCCC1, the inhibition was -0.746% (inactive).
For CCN(CC)CCNC(=O)c1ccc(NC(=O)c2c(F)cccc2Cl)cc1, the inhibition was -8.76% (inactive).
With C[C@@H]1CN([C@@H](C)CO)C(=O)CCCn2nncc2CO[C@H]1CN(C)C(=O)Nc1ccc(C(F)(F)F)cc1 the inhibition was -10.9% (inactive) and -1.52% (inactive).
In the case of Cc1ccc(-c2ccc3c(c2)O[C@H](CN(C)C)[C@@H](C)CN([C@@H](C)CO)S3(=O)=O)cc1, the inhibition was 19.5% (inactive).
With COCc1c(C(=O)OCC(=O)Nc2ccc(OC(F)F)cc2)oc2ccccc12 the inhibition was -1.64% (inactive).
CC(C)NC(=O)N(C)C[C@H]1Oc2ccc(N(C)C)cc2C(=O)N([C@@H](C)CO)C[C@H]1C was tested, and the inhibition was -18.9% (inactive).
For COc1ccccc1C#Cc1cnc2c(c1)C(=O)N([C@@H](C)CO)C[C@@H](C)[C@H](CN(C)C(=O)CN(C)C)O2, the inhibition was 42.2% (inactive).
For Cc1nc(N=C(N)N)nc2c(C)cccc12, the inhibition was 81.9% (active).
In the case of O=C(C[C@@H]1CC[C@@H]2[C@H](COC[C@@H](O)CN2S(=O)(=O)c2ccccc2)O1)NCC1CCCCC1, the inhibition was 91% (active).
For N#Cc1ccc(-c2ccc([C@@H]3[C@@H](CO)N4C(=O)CNC[C@H]34)cc2)cc1, the inhibition was 14.7% (inactive).
In the case of O=C(NC[C@H]1CC[C@H]2[C@H](CN2Cc2cccc(Cl)c2)O1)C1CC1, the inhibition was -6.18% (inactive).
With COc1ccc(C#Cc2ccc3c(c2)[C@]2(C(=O)N3)[C@H](C(=O)N3CCCCCCC3)[C@H]3C(=O)O[C@H](c4ccccc4)[C@H](c4ccccc4)N3[C@@H]2c2ccc(O)cc2)cc1 the inhibition was 0.035% (inactive).
With COc1cccc2sc3cc(NCC[C@@H]4CCCN4C)ccc3c(=O)c12 the inhibition was -48.1% (inactive).
NC(N)=Nc1nc(-c2ccccc2)c2cc(Cl)ccc2n1 was tested, and the inhibition was 84.7% (active).
In the case of Cc1ccc2c(c1)C1CN(C)CCC1N2S(=O)(=O)c1ccc(Oc2ccc([N+](=O)[O-])cc2)cc1 (centres undefined), the inhibition was 57.3% (active).
With CN(C)C(=O)C[C@@H]1C[C@@H]2c3cc(NC(=O)C4CCOCC4)ccc3O[C@@H]2[C@@H](CO)O1 the inhibition was -0.675% (inactive).
COc1ccc(CNC(=O)C[C@H]2C[C@H]3c4cc(NS(C)(=O)=O)ccc4O[C@H]3[C@@H](CO)O2)cc1 was tested, and the inhibition was 9.84% (inactive).
CO[C@H]1CN(C)C(=O)c2ccc(NC(C)=O)cc2OC[C@H](C)N(CC2CC2)C[C@@H]1C was tested, and the inhibition was 5.82% (inactive).
For CC1CN(c2nc(Nc3ccccc3)nc(N)c2[N+](=O)[O-])CC(C)O1 (centres undefined), the inhibition was -8.87% (inactive).
For CS(=O)(=O)N1CC2(C1)[C@H](c1ccccc1)[C@H](CO)N2Cc1ccc(F)cc1, the inhibition was -16.8% (inactive).
In the case of Cc1cccc(NC(=O)NC2(C)CCS(=O)(=O)C2)c1 (centres undefined), the inhibition was -1.1% (inactive).
In the case of CC(=O)N(C)C[C@H]1Oc2ncc(C#CC3(O)CCCC3)cc2C(=O)N([C@@H](C)CO)C[C@@H]1C, the inhibition was 9.64% (inactive).
In the case of C[C@@H]1CN([C@H](C)CO)C(=O)c2cc(NS(=O)(=O)c3cccs3)ccc2O[C@@H](C)CCCCO[C@@H]1CN(C)S(=O)(=O)c1cccs1, the inhibition was -0.96% (inactive).
In the case of O=C(Cc1ccccc1)N1CC[C@@H]2[C@H](CO)Nc3ccc(-c4ccccc4)cc3[C@@H]21, the inhibition was -10.7% (inactive).
CC(=O)c1cccc(-c2cnc3c(NC=O)cc(-c4ccc(N(C)C)cc4)cn23)c1 was tested, and the inhibition was -47.5% (inactive).
C[C@@H]1CN([C@@H](C)CO)C(=O)Cc2cc(NC(=O)CCCN(C)C)ccc2O[C@@H]1CN(C)Cc1ccc(-c2ccccc2)cc1 was tested, and the inhibition was 86.8% (active).
For CN1CCN(C2Cc3ccc(Cl)cc3Sc3ccc(F)cc32)CC1 (centres undefined), the inhibition was 54.5% (active).
In the case of CCOCCCNC(=S)Nc1ccc2nc(N3CCN(CC)CC3)cc(C)c2c1, the inhibition was 61% (active).
O=C1CCC(C(=O)OCC(=O)Nc2ccc(OC(F)F)cc2)=NN1 was tested, and the inhibition was 54.8% (active).
With C[C@H]1CN([C@@H](C)CO)C(=O)Cc2cc(NC(=O)CCCN(C)C)ccc2O[C@@H]1CN(C)Cc1ccc(-c2ccccc2)cc1 the inhibition was 48.7% (inactive).
CC=Cc1ccc2n(c1=O)C[C@@H]1[C@@H](CO)[C@H](C(=O)NCCCN3CCOCC3)[C@H]2N1Cc1cocn1 (mixture of isomers) was tested, and the inhibition was -8.14% (inactive).
For CCCNC(=O)C[C@@H]1CC[C@@H]2[C@H](COc3ccc(NC(=O)C4CCOCC4)cc3C(=O)N2C)O1, the inhibition was 8.28% (inactive).
In the case of CCOC(=O)c1ccc(NC(=O)C2CC(=O)N(c3ccc4c(c3)OCCO4)C2)cc1 (centres undefined), the inhibition was -4.32% (inactive).
C[C@@H](O)C#Cc1ccc([C@H]2[C@@H](CO)N3CCCCN(CC4CC4)C[C@@H]23)cc1 was tested, and the inhibition was -24.5% (inactive).
For Cc1cccc(C)c1OCCN1CCOCC1, the inhibition was -1.02% (inactive).
